Source: PubChem BioAssay
Values without a mark were called inactive. Where a call stands in place of a potency, no number is given. For some assays here: Potency and affinity values are given separately. Calls of active or inactive are those of the source. Unless noted, the rule behind the calls is not given here.

Assays:
[1] = antimalarial activity against Dd2 strain (AID 2302;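 active = growth inhibition above 50% at the single 2 µM test dose, taken to imply half-maximal potency below 2 µM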); details: P. falciparum Dd2 in RBCs, LDH growth readout, 72 h; at 2 µM; stronger effect = higher value
[2] = HepG2 cytotoxicity, primary screen, cytotoxicity control for P. falciparum antimalarial project, cell-based, ATP luminescence (AID 2303;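 active = inhibition above 50%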); details: HepG2 viability, 24-48 h, at 10 µM, stronger effect = higher value
[3] = biological target: L-lactate dehydrogenase (Plasmodium falciparum (isolate CDC / Honduras)) (UniProt Q27743); test: PfLDH activity inhibition – cell lysate, 3D7 strain, counter-screen for P. falciparum growth inhibition project (AID 2304); details: P. falciparum 3D7 crude extract, LDH APAD/NBT absorbance; at 2 µM; stronger effect = higher value
[4] = inhibition of 3D7 malaria parasite growth – strain 3D7 (AID 2306); details: P. falciparum 3D7 erythrocytic growth, LDH absorbance, 72 h; at 2 µM; stronger effect = higher value
[5] = biological target: Calcium-dependent protein kinase 1 (Plasmodium falciparum (isolate 3D7)) (UniProt P62344); test: PfCDPK1 kinase inhibitors, biochemical, TCAMS library (AID 1159585; cut-off not given, nearly all actives have IC50 up to about 0.98 µM;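 note: inhibitors leave more ATP so luminescence rises with inhibition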); details: recombinant PfCDPK1, Kinase-Glo ATP depletion luminescence
[6] = biological target: Plasmodium falciparum protein kinase 6 (PK6, PF3D7_1337100) (UniProt Q8IDW1); test: PfPK6 kinase inhibitors, biochemical, TCAMS library (AID 1159586); details: recombinant PfPK6, Kinase-Glo ATP depletion luminescence
[7] = biological target: Protein kinase 7 (PK7), Plasmodium falciparum 3D7 (PF3D7_0213400) (UniProt Q7YTF7); test: inhibition of Plasmodium PK7 catalytic activity – biochemical, TCAMS antimalarial set, Kinase-Glo luminescence (AID 1159587); details: recombinant PfPK7, Kinase-Glo ATP depletion luminescence
[8] = biological target: Calcium-dependent protein kinase 4 (Plasmodium falciparum (isolate 3D7)) (UniProt Q8IBS5); test: PfCDPK4 kinase inhibitors, biochemical, TCAMS library (AID 1159588; cut-off not given, nearly all actives have IC50 up to about 0.91 µM); details: recombinant PfCDPK4, Kinase-Glo ATP depletion luminescence
Sequence of Calcium-dependent protein kinase 4 (Plasmodium falciparum (isolate 3D7)) (Q8IBS5 whole entry, looked up): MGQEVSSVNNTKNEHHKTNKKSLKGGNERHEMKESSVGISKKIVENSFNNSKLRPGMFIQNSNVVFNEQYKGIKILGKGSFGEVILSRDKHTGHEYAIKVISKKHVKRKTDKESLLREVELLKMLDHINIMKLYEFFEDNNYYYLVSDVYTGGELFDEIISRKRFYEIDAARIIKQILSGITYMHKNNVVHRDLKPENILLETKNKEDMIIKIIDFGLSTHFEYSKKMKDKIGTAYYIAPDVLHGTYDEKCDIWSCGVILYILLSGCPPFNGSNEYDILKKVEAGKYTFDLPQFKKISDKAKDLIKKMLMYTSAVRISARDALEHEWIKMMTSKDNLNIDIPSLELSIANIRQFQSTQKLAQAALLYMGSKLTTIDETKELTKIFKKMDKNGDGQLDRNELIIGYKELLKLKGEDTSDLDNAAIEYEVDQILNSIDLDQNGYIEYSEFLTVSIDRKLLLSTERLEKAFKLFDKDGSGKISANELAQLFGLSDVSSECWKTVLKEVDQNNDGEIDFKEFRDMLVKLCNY

Sequence of Plasmodium falciparum protein kinase 6 (PK6, PF3D7_1337100) (Q8IDW1 1-305): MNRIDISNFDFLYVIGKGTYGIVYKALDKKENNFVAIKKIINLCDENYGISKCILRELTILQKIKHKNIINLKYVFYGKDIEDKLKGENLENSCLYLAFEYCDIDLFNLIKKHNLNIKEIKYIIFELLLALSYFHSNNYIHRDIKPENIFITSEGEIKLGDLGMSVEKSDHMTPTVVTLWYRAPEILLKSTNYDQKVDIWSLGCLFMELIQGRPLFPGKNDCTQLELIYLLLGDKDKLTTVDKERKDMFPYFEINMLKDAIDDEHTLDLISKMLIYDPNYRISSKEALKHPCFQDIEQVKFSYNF
Sequence of Protein kinase 7 (PK7), Plasmodium falciparum 3D7 (PF3D7_0213400) (Q7YTF7 1-343): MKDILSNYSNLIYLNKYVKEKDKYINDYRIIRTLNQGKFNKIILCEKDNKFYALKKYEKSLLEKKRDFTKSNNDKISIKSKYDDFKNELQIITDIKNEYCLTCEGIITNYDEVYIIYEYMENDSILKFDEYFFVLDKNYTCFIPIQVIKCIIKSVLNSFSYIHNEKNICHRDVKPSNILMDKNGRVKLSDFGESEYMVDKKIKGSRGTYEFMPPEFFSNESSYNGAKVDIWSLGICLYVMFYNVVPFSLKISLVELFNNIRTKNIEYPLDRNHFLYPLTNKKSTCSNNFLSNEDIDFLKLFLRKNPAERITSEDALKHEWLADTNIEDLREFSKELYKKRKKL
Sequence of Calcium-dependent protein kinase 1 (Plasmodium falciparum (isolate 3D7)) (P62344 whole entry, looked up): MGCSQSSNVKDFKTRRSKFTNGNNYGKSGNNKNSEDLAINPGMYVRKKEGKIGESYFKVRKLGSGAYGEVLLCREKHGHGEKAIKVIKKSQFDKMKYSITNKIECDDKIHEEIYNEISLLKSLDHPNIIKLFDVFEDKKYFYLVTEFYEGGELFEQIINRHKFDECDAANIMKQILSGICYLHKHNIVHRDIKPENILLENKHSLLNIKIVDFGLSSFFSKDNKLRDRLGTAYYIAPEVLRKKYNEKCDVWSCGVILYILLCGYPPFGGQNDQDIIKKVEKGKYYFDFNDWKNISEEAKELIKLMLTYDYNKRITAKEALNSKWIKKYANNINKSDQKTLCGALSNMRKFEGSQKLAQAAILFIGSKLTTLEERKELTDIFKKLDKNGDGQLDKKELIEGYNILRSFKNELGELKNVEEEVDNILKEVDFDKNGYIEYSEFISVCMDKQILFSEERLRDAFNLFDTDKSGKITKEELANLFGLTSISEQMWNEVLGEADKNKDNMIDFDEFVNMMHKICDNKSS
Sequence of L-lactate dehydrogenase (Plasmodium falciparum (isolate CDC / Honduras)) (Q27743 whole entry, looked up): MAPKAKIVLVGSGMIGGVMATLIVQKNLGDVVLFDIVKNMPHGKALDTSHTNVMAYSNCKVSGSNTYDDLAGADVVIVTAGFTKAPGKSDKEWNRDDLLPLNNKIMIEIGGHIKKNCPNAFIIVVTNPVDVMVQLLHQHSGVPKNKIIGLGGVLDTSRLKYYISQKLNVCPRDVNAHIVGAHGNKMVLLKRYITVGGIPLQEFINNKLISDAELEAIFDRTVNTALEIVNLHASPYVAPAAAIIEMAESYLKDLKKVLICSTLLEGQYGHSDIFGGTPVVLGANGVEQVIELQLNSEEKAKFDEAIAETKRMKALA

| Structure (SMILES) | growth inhibition [1] | inhibition [2] | inhibition [3] | growth inhibition [4] | outcome [5] | outcome [6] | outcome [7] | outcome [8] |
| --- | --- | --- | --- | --- | --- | --- | --- | --- |
| COc1ccc2ccccc2c1C=NNc1ccnc2ccc(F)cc12 | 10% | 11% | -2% | 87% (active) | inactive | inactive | inactive | inactive |
| O=C(C=Cc1ccc(Cl)c(Cl)c1)NC1CCN(CCc2ccccc2)CC1 | 13% | 6% | -8% | 97% (active) | inactive | inactive | inactive | inactive |
| Cc1cccc(OC(C)C(=O)Nc2cc(C(F)(F)F)ccc2N2CCOCC2)c1 (stereo not given) | 98% (active) | 2% | -3% | 100% (active) | inactive | inactive | inactive | inactive |
| Cc1cc(N[C@@H](Cc2ccccc2)C(=O)NCc2cccs2)nc(NCCc2cccnc2)n1 | 38% | 10% | -4% | 84% (active) | inactive | inactive | inactive | inactive |
| CNc1ccc(CNCc2ccc(-c3ccc(-c4nc5ccc(C(F)(F)F)cc5[nH]4)cc3)cc2)cc1 | 98% (active) | 53% (active) | -3% | 101% (active) | inactive | inactive | inactive | inactive |
| CC(C)COc1ccc(Cl)cc1Nc1nc(-c2nc3ccccc3[nH]2)cs1 | 29% | 2% | 0% | 96% (active) | inactive | inactive | inactive | inactive |
| COc1ccc(-c2csc3ncnc(Cl)c23)cc1 | 97% (active) | -15% | 5% | 96% (active) | inactive | inactive | inactive | inactive |
| O=C(Nc1nc(-c2ccccn2)cs1)c1ccc(Br)s1 | 84% (active) | 40% | 7% | 96% (active) | inactive | inactive | inactive | inactive |
| O=C(Nc1ccc(Cl)cc1)Nc1cccc(-c2cccc(-c3nc4ccc(F)cc4[nH]3)c2)c1 | 84% (active) | 79% (active) | -2% | 100% (active) | inactive | inactive | inactive | inactive |
| C[C@H](Cc1ccc(OCCCCCOc2ccc(C[C@@H](C)NC[C@H](O)c3cccc(Cl)c3)cc2)cc1)NC[C@H](O)c1cccc(Cl)c1 | 101% (active) | 99% (active) | -1% | 99% (active) | inactive | inactive | inactive | inactive |
| CN1CCN(c2ccnc3cc4c(cc23)N(C(=O)Nc2ccc(-c3ccncc3)c3ccccc23)CC4)CC1 | 97% (active) | 10% | -2% | 101% (active) | inactive | inactive | inactive | inactive |
| O=C(NCc1cccc(F)c1)Nc1cccc(-c2ccc(-c3nc4ccc(C(F)(F)F)cc4[nH]3)cc2)c1 | 20% | 50% (active) | -4% | 98% (active) | inactive | inactive | inactive | inactive |
| O=C(Nc1ccccc1)N(Cc1ccc(-c2cccc(CNC3CCCC3)c2)cc1)C1CCN(Cc2ccccc2)CC1 | 67% (active) | 43% | 1% | 101% (active) | inactive | inactive | inactive | inactive |
| O=C(N[C@@H](Cc1ccccc1)C(=O)NC1CCCc2ccccc21)c1ccc(O)c(-c2ccc(Cl)c(Cl)c2)c1 (stereo not given in full) | 99% (active) | -3% | -8% | 97% (active) | inactive | inactive | inactive | inactive |
| O=C(Nc1cccc(-c2ccc(-c3nc4ccccc4[nH]3)cc2)c1)c1cccnc1 | 1% | 18% | -5% | 100% (active) | inactive | inactive | inactive | inactive |
| CN(Cc1cccc(F)c1)C1CCN(c2cc(NC(=O)c3cccc(F)c3)ccn2)CC1 | 13% | 12% | 3% | 94% (active) | inactive | inactive | inactive | inactive |
| CS(=O)(=O)CCNCc1ccc(-c2ccc3c(Nc4ccc(Oc5ccccn5)cc4)ccnc3c2)o1 | 99% (active) | 0% | -7% | 100% (active) | inactive | inactive | inactive | inactive |
| CC(=O)N[C@H](C(=O)Nc1ccc(-c2cccc(-c3nc4c(C)cccc4[nH]3)c2)cc1)C(C)C | 10% | 9% | 2% | 89% (active) | inactive | inactive | inactive | inactive |
| CC(C)N(Cc1ccc(-c2ccc(C(F)(F)F)cc2)cc1)C(=O)Cn1c(CCc2cccc(F)c2F)cc(=O)c2ccc(CCCN3CCCCC3)cc21 | 82% (active) | 99% (active) | 7% | 100% (active) | inactive | inactive | inactive | inactive |
| O=C(/C=C/c1ccc(Cl)c(Cl)c1)NCCCCCN1CCCC(CCCNC(=O)Nc2ccc(C(F)(F)F)cc2)C1 (stereo not given) | 48% | 58% (active) | -4% | 101% (active) | inactive | inactive | inactive | inactive |

| Structure (SMILES) | growth inhibition [1] | inhibition [2] | inhibition [3] | growth inhibition [4] | outcome [5] | outcome [6] | outcome [7] | outcome [8] |
| --- | --- | --- | --- | --- | --- | --- | --- | --- |
| Cc1ccc2[nH]c(C3CCCNC3)c(-c3ccncc3)c2c1 (stereo not given) | 22% | 10% | 0% | 101% (active) | inactive | inactive | inactive | inactive |
| C=CCOC(=O)N1CCC(CNCc2cccc(-c3ccc(-c4nc5ccccc5[nH]4)s3)c2)C1 (stereo not given) | 63% (active) | 9% | 0% | 99% (active) | inactive | inactive | inactive | inactive |
| CCOC(=O)CNCC(=O)c1ccc(OCc2ccccc2)cc1 | 43% | 4% | -3% | 95% (active) | inactive | inactive | inactive | inactive |
| O=S(=O)(c1cccc(Br)c1)N1CCCCC(c2ccc(C(F)(F)F)cc2)=N1 | 92% (active) | 30% | -4% | 91% (active) | inactive | inactive | inactive | inactive |
| COc1cccc(CNC(=O)[C@H]2CNCCN2C(=O)CCCc2ccccc2)c1 | 95% (active) | 56% (active) | 2% | 91% (active) | inactive | inactive | inactive | inactive |
| O=c1cc(NCCCCNCc2ccc(Br)c(Br)c2)[nH]c2ccccc12 | 14% | 13% | 2% | 98% (active) | inactive | inactive | inactive | inactive |
| CC(C)Cc1nc(N2CCOCC2)c2nnn(Cc3ccccc3)c2n1 | 76% (active) | 7% | -2% | 98% (active) | inactive | inactive | inactive | inactive |
| NC1CCN(Cc2cccc(-c3ccc(-c4nc5ccc(F)cc5[nH]4)cc3)c2)C1 (stereo not given) | 99% (active) | 24% | -1% | 99% (active) | inactive | inactive | inactive | inactive |
| Nc1c2nc(-c3c(F)cccc3Cl)[nH]c(=O)c2nc(=O)n1-c1ccccc1 | 0% | 52% (active) | 2% | 95% (active) | inactive | inactive | inactive | inactive |
| CC(=O)c1cccc2c(NC(=O)Nc3ccc4nccc(N5CCN(C)CC5)c4c3)cccc12 | 94% (active) | 13% | -3% | 99% (active) | inactive | inactive | inactive | inactive |
| CNC(=O)CSc1nnc(-c2ccc(C)cc2)c(-c2ccc(C)cc2)n1 | 49% | 2% | -3% | 94% (active) | inactive | inactive | inactive | inactive |
| c1cc(-c2ccc(CN3CCN(c4ccncc4)CC3)cc2)cc(-c2nc3ccccc3[nH]2)c1 | 100% (active) | 61% (active) | -2% | 101% (active) | inactive | inactive | inactive | inactive |
| Nc1ccc(-c2ccc3ccnc(N)c3c2)cc1 | 68% (active) | 38% | -1% | 102% (active) | inactive | inactive | inactive | inactive |
| CCNc1cc(C(=O)N[C@@H](Cc2ccccc2)[C@H](O)CNCC(C)C)cc(N2CCCC2=O)c1 | 97% (active) | 16% | 3% | 98% (active) | inactive | inactive | inactive | inactive |
| OCCNc1nc(Nc2ccc(Cl)cc2)nc2ccccc12 | 99% (active) | 30% | -1% | 102% (active) | inactive | inactive | inactive | inactive |
| Cc1cccc(-c2nc(Nc3ccncc3)c3ccc([N+](=O)[O-])cc3n2)n1 | 13% | -9% | -1% | 87% (active) | inactive | inactive | inactive | inactive |
| CCN(CC)CCN(Cc1ccc(-c2ccc(C(F)(F)F)cc2)cc1)C(=O)Cn1c(CCc2cccc(F)c2F)c(C)c(=O)c2ccccc21 | 52% (active) | 61% (active) | 3% | 87% (active) | inactive | inactive | inactive | inactive |
| CC(CNc1nc(NCC(c2ccccc2)c2ccccc2)c2[nH]cnc2n1)c1ccccc1 (stereo not given) | 24% | 5% | -8% | 93% (active) | inactive | inactive | inactive | inactive |
| CC(C)CNCc1ccc(-c2cccc(CNC3CCN(Cc4ccccc4)CC3)c2)cc1 | 100% (active) | 34% | -9% | 101% (active) | inactive | inactive | inactive | inactive |
| COc1ccc(NC(=O)C2c3ccccc3C(=O)N(C3CCCC3)C2c2cccs2)c(OC)c1 (stereo not given) | 54% (active) | 3% | 4% | 84% (active) | inactive | inactive | inactive | inactive |
